Source: PubChem BioAssay AID493115 (The Scripps Research Institute Molecular Screening Center, 2011)
Some of the results follow.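 How the source made its calls: active means mean activation above a set limit carried over from the earlier primary screen; inactive means the rest.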

The compounds below were run against Caspase-7 (Homo sapiens) (UniProt P55210) (assay: activation of procaspase-7 enzyme – biochemical, absorbance, human, dual procaspase-3/-7 activator project, confirmation (AID 493115;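 further: 0% = DMSO only and 100% = DMSO with added 5 µM PC-7 enzyme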)). Details: recombinant procaspase-7, Ac-DEVD-pNA absorbance 405 nm; at 8.5 µM; hits give high values; D23A/D198A/D206A mutant that cannot self-cleave.
Sequence of Caspase-7 (Homo sapiens) (P55210 whole entry D23A/D198A/D206A): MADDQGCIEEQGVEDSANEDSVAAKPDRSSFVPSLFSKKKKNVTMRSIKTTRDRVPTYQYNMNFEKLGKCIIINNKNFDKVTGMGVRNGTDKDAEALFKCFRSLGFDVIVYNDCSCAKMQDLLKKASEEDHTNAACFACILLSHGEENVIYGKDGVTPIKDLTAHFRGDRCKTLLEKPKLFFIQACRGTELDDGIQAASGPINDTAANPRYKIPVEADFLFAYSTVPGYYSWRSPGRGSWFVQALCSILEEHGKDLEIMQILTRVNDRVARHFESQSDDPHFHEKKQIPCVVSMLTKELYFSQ

activation, inactive:
CCCCOC(=O)Cn1c(=O)n(CC(=O)OCCCC)c2cc(C)ccc21 0.05%, COc1ccccc1N=Cc1c(O)c2ccccc2oc1=O -13.5%, Nc1cccc2c1C(=O)N(Cc1nnc(-c3ccccc3Br)o1)C2=O -35.8%, COc1ccc(Nc2ncnc3sc(-c4ccccc4)cc23)c(OC)c1 -12.6%, COc1ccc(-c2onc3ccc(C(C)=O)cc23)cc1 -35.4%, O=C1OCCN1C(=O)[C@H]1[C@H](c2ccc(F)cc2)C(c2ccccc2)=NN1c1ccc(Br)cc1 -35.1%, Fc1ccc(N2N=C(c3cccs3)CC2c2ccco2)c(F)c1 (stereo not given) -34.9%, COc1ccc(Nc2ncc(C(=O)N3CCN(c4ccccc4OC)CC3)c3ccccc23)cc1 2.22%, CC1(C)Cc2c(C#N)c(SCc3nc4ccccc4[nH]3)nc(N3CCOCC3)c2CO1 -34.3%, CNS(=O)(=O)c1cccc(C(=O)NC2CCCc3ccccc32)c1 (stereo not given) 0.28%, COc1ccc2sc(-c3ccc(S(C)(=O)=O)cc3)c(C#Cc3cncn3C)c2c1 -34.2%, CCOC(=O)C1(CCOC)CCN(Cc2cc3ccccc3s2)CC1 2.06%, COc1ccc(/C=N/Nc2nc3ccccc3c(=O)[nH]2)cc1 0.2%, CC(=O)Oc1ccc2c(C)c(CC(C)O)c(=O)oc2c1 (stereo not given) -34%, CCN(CC)c1ccc2oc(=O)c(C)nc2c1 -21%
